Hits are enriched below; roughly 3.4% of the tested compounds scored in any of these assays.
GPR151 activ = activators of human GPR151, primary screen, cell-based, PathHunter beta-arrestin, luminescence. activation, % at 11.2 µM. 1% of 650,000 active. AID 1508602, 2020. PathHunter beta-arrestin GPR151 cells. G-protein coupled receptor 151 (Homo sapiens), Q8TDV0; in the data active = activation above about 4.9%
Target sequence (Q8TDV0 whole entry, looked up): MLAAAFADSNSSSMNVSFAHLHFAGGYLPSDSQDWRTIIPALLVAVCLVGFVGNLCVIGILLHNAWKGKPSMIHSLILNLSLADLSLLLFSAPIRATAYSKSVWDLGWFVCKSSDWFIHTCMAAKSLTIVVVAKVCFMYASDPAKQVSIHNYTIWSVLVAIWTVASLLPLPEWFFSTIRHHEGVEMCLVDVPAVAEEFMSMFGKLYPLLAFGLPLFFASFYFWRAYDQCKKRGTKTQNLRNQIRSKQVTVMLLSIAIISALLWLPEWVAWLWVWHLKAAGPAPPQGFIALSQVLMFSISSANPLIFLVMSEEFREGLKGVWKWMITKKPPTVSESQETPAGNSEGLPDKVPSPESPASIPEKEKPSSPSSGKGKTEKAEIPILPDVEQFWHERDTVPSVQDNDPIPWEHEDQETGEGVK
FBW7 act = FBW7 E3 ligase activators, primary screen, biochemical, AlphaScreen, human; F-box/WD repeat-containing protein 7 (Homo sapiens), Q969H0; AlphaScreen FBW7–phospho-cyclin E peptide binding, activator screen; normalized activity (activation), % at 26.1 µM; 0.13% of 650,000 active; AID 1259310, 2017; in the data active = normalized activity above about 1.9%;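 note: purified mutant Fbw7 with reduced substrate affinity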
TEAD-YAP block = TEAD-YAP interaction inhibition, primary screen, TEAD-YAP interaction inhibitor project, luminescence, HEK-TIYL cells | TEAD-Gal4/YAP UAS-luciferase luminescence | inhibition, % at 9.12 µM | 1.4% of 640,000 active | AID 1259422, 2018; in the data active = inhibition above about 32%
MITF inh = MITF inhibitors, primary screen, biochemical, AlphaScreen, human | Microphthalmia-associated transcription factor (Homo sapiens), O75030 | AlphaScreen MITF homodimerization, bead proximity signal | inhibition, % at 2.6 µM | 0.91% of 650,000 active | AID 1259374, 2018; in the data active = inhibition above about 50%
MITF inh conf = MITF inhibitors, retest of hits, confirmation, biochemical, AlphaScreen, triplicate | 16% of 4,700 active | shares compounds with MITF inh | AlphaScreen MITF homodimerization, biotin/His-MITF beads | inhibition, % at 2.6 µM | AID 1259372, 2018;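 active = inhibition above a cutoff derived from the DMSO control wells, cut at about 28% in these data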;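 note: inhibitors lower the bead chemiluminescence by keeping MITF from dimerizing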
AS interf DR = AlphaScreen optical interference compounds, dose response, counter-screen, biochemical, HTS | shares compounds with MITF inh | AlphaScreen optical interference counterscreen, cell-free | IC50, µM | 6% of 480 active; call rule not given here
AlphaScreen intf2 = AlphaScreen optical interference compounds, counter-screen for MITF inhibitor project, biochemical, triplicate; shares compounds with MITF inh; LysRS AlphaScreen counterscreen, signal interference; inhibition, % at 2.6 µM; 7.6% of 4,700 active; AID 1259376, 2018;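 active = inhibition above a cutoff derived from the DMSO control wells, cut at about 30% in these data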
Hits are given with their value; i = inactive; nt = not tested or not shown.

SMILES | GPR151 activ | FBW7 act | TEAD-YAP block | MITF inh | MITF inh conf | AlphaScreen intf2 | others
Cc1cc(CSC(=N)N)c(O)c(C)n1 | i | i | i | 65 | 82 | i | AS interf DR=i
COc1ccc(C(=O)N(Cc2nc(-c3ccc(C)cc3)no2)C(C)C)cc1[N+](=O)[O-] | i | i | i | 55 | i | i
CCCCCC(=O)N/N=C(\C)c1ccc(O)c(OC)c1 | i | i | i | i | nt | nt
CC(=O)c1c(C)oc2c(Br)cc(NS(=O)(=O)c3ccc4ccccc4c3)cc12 | i | i | i | i | nt | nt
C=Cn1ccnc1P(c1ccccc1)c1nccn1C=C | i | i | i | 104 | 110 | 100
O=C(CSc1nc2ccccc2c(=O)n1CCC(=O)N1CCCCC1)NC1CCCC1 | i | i | i | i | nt | nt
CS(=O)(=O)N1CCN(Cc2ccc(Cl)s2)CC1C(=O)N1CCCC1 (stereo not drawn) | i | i | i | i | nt | nt
CCCOc1ccccc1C1C(C(=O)OCCOc2ccccc2)=C(C)NC2=C1C(=O)CC(c1ccc(Cl)cc1)C2 (stereo not drawn) | i | i | i | i | nt | nt
Cc1nc(NCCCN2CCOCC2)c2c3c(sc2n1)CCCC3 | i | i | i | 74 | i | i
COC(=O)C(Br)CCN1C(=O)c2ccccc2C1=O (stereo not drawn) | i | i | i | i | nt | nt
COC(=O)c1c(NC(=O)c2ccccc2)sc(C(=O)N2CCCCC2)c1C | i | i | i | i | nt | nt
Cc1cccnc1Nc1nc(-c2cccs2)cs1 | i | i | i | i | nt | nt
COC(C(=O)Nc1ccccc1C(=O)O)c1ccccc1 (stereo not drawn) | i | i | i | i | nt | nt
O=C1CCCCN1c1cccc(NS(=O)(=O)c2ccccc2)c1 | i | i | i | i | nt | nt
O=C1OC(c2ccc(F)cc2)=C/C1=C/c1cccc(Br)c1 | i | i | i | i | nt | nt
O=C(c1ccncc1)N1CCN(Cc2cccc(Cl)c2)CC1 | i | i | i | 73 | i | i
CCOC(=O)C(CC)Sc1nnc(COc2ccccc2)n1C (stereo not drawn) | i | i | i | i | nt | nt
CCOC(=O)C1CCCN(CCc2ccccc2)C1 (stereo not drawn) | i | i | i | 59 | i | i
O=C(Cc1ccccc1)c1ccc(O)c(CN2CCCCC2)c1O | i | i | i | i | nt | nt
O=C(c1ccncc1)N1CCN(Cc2ccccc2[N+](=O)[O-])CC1 | i | i | i | 78 | 74 | i | AS interf DR=i
C=CCc1cc(C)ccc1OCCNCCOC | i | i | i | 53 | i | i
COc1ccc(C/C(C)=N/Nc2nc3ccccc3[nH]2)cc1 | i | i | i | 67 | i | 38
Cc1cc(Br)ccc1OCCOCCNC(C)(C)C | i | i | i | 63 | i | i
Brc1c(OCCN2CCNCC2)ccc2ccccc12 | i | i | i | 64 | 33 | i | AS interf DR=i
CC1(CC(=O)N/N=C/c2ccc3c(c2)OCO3)OCCO1 | i | i | i | i | nt | nt
SMILES | GPR151 activ | FBW7 act | TEAD-YAP block | MITF inh | MITF inh conf | AlphaScreen intf2 | others
CCOC(=O)CNC(=O)CSc1nnc(-c2cccs2)n1C | i | i | i | i | nt | nt
CCN=C1S/C(=C/c2ccc(-c3ccc(Cl)cc3C(=O)O)o2)C(=O)N1CC | i | i | i | i | nt | nt
CS(=O)(=O)N1CCN(c2ccc([N+](=O)[O-])c(N3CCN(Cc4ccccc4)CC3)c2)CC1 | i | i | i | 83 | i | i
CCOC(=O)c1cnc2ccccc2c1 | i | i | i | i | nt | nt
CC1(C)C2CC=C(COCC(O)CN3CCN(Cc4ccc5c(c4)OCO5)CC3)C1C2 (stereo not drawn) | i | i | i | 70 | i | i
COc1cc(CN2CCC(C(=O)N3CCN(Cc4ccccc4)CC3)CC2)ccc1O | i | i | i | 60 | i | i
CCN(CC)C(=O)C1=CC2([N+](=O)[O-])CN(CC(=O)O)CC([N+](=O)[O-])(C1)C2 (stereo not drawn) | i | i | i | i | nt | nt
CN1CCN(CC(=O)Nc2ccc(N3CCCCCC3)cc2)CC1 | i | i | i | 55 | i | 37
O=[N+]([O-])c1ccc(O)c(CSc2nnc(-c3ccoc3)o2)c1 | i | i | i | i | nt | nt
Cc1[nH][nH]c(=O)c1C(c1ccc([N+](=O)[O-])o1)c1c(C)[nH][nH]c1=O | i | i | i | 59 | 28 | i | AS interf DR=i
O=c1c2ccccc2nc(SCc2cc(F)cc3c2OCOC3)n1C1CCCCC1 | i | i | i | 69 | i | i
Cc1cc(C)n(-c2nc(-c3ccc(Br)cc3)cs2)n1 | i | i | i | i | nt | nt
O=c1cc(/C=C/c2ccc(O)cc2)nc2nn[nH]n12 | i | i | i | 57 | 39 | i | AS interf DR=i
COc1ccc(/C=C(\NC(=O)c2ccccc2F)C(=O)N2CC3CC(C2)c2cccc(=O)n2C3)cc1OC (stereo not drawn) | i | i | i | i | nt | nt
CCCOc1ccc(/C(O)=C2/C(=O)C(=O)N(CCCN(C)C)C2c2ccc(C(C)(C)C)cc2)cc1C (stereo not drawn) | i | i | i | i | nt | nt
Cc1nccn1Cc1ccc(O)c2ncccc12 | i | i | i | 82 | 103 | 101
CCC1CN(CCC(=O)N2CCN(c3nonc3C)CC2)Cc2cc(OC)ccc2O1 (stereo not drawn) | i | i | i | i | nt | nt
COc1ccc(OC)c(CNc2cccc(C)c2)c1 | i | i | i | 64 | i | i
C=CCOc1cccc(/C=N\NC(=O)C(=O)NCCOC)c1 | i | i | i | i | nt | nt
Cc1ccc(/C(O)=C2/C(=O)C(=O)N(CCC(=O)O)C2c2ccc(C(C)C)cc2)cc1 (stereo not drawn) | i | i | i | i | nt | nt
Cc1ccc2c(c1)NC(=O)C(N1CCOCC1)(C(F)(F)F)O2 (stereo not drawn) | i | i | i | 59 | i | i
O=[N+]([O-])c1ccccc1CN1CCN(Cc2ccncc2)CC1 | i | i | i | 65 | i | i
O=C(/C=C/c1cccc([N+](=O)[O-])c1)NC(=S)Nc1ccccc1C(=O)O | i | i | i | 86.0 | i | i
CCOC(=O)c1cc([N+](=O)[O-])ccc1OS(=O)(=O)c1ccc(Cl)cc1 | i | i | i | i | nt | nt
COc1cc(CN2CCN(c3ccccc3)CC2)cc([N+](=O)[O-])c1O | i | i | i | 51.9 | i | i
C(=N\Nc1nnnn1-c1cccc2ccccc12)/c1ccc(OCc2ccccn2)cc1 | i | i | i | 69 | i | i
Cc1ccc2nc(CN(C)Cc3nccs3)nc(N)c2c1 | i | i | i | 65.3 | 39.6 | 100.2

Screening data: PubChem BioAssay, The Scripps Research Institute Molecular Screening Center
